PubChem BioAssay (NCI)
The panel holds about 79,000 compounds, 15% with a hit somewhere; the sample as a whole holds those more often. Unmarked numbers belong to inactive results. The source made the active and inactive calls. Cut-off read from the data, not from the text of the source: active = growth inhibition above about 70%; inactive = the rest.

Assays:
[1] = NCI Yeast Anticancer Drug Screen. Data for the rad50 strain (AID 155);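 note: 0% = growth of vehicle-only cultures of the same strain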; conditions: S. cerevisiae rad50 strain growth inhibition, active compounds read high
Procedure, shortened: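 A DNA repair-deficient yeast mutant serves as the test organism; compound-induced growth inhibition is calculated against vehicle-treated cells.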

[2] = NCI Yeast Anticancer Drug Screen. Data for the mec2-1 strain (AID 157); conditions: S. cerevisiae mec2-1 strain, active compounds read high
Procedure, shortened: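 Mutant yeast (mec2-1) grown with compound; growth inhibition relative to vehicle control reported.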

[3] = NCI Yeast Anticancer Drug Screen. Data for the sgs1 mgt1 strain (AID 161);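 note: 0% = growth of cultures given vehicle only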; conditions: S. cerevisiae sgs1 mgt1 strain, active compounds read high
Procedure, shortened: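 Compounds are added to genetically altered yeast, and growth is compared with cultures given vehicle alone to give percent inhibition.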

[4] = NCI Yeast Anticancer Drug Screen. Data for the cln2 rad14 strain (AID 165);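 note: 0% = growth equal to vehicle treated cultures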; conditions: S. cerevisiae cln2 rad14 strain, active compounds read high
Procedure, shortened: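 Readout is yeast growth inhibition versus vehicle-treated controls, using a strain with cln2 and rad14 alterations exposed to compound.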

[5] = NCI Yeast Anticancer Drug Screen. Data for the bub3 strain (AID 167); conditions: S. cerevisiae bub3 mutant strain, active compounds read high
Procedure, shortened: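 Inhibition values come from growth of compound-treated mutant yeast normalised to vehicle-treated controls.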

[6] = NCI Yeast Anticancer Drug Screen. Data for the mlh1 rad18 strain (AID 175); conditions: S. cerevisiae mlh1 rad18 strain growth inhibition, active compounds read high
Procedure, shortened: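 Genetically defined yeast (DNA repair-deficient) exposed to compounds; growth inhibition determined relative to vehicle.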

[7] = at 5.0 µM (retest, dose inferred, filed as 0.5)
[8] = at 50.0 µM (retest, dose inferred, filed as 5.0)

Structure (SMILES) | growth inhibition [1, 7] [%] | growth inhibition [1, 8] | growth inhibition ([1]; at 50.0 µM) | growth inhibition [2, 7] [%] | growth inhibition [2, 8] | growth inhibition ([2]; at 50.0 µM) | growth inhibition [3, 7] | growth inhibition [3, 8] | growth inhibition ([3]; at 50.0 µM) | growth inhibition [4, 7] [%] | growth inhibition [4, 8] | growth inhibition ([4]; at 50.0 µM) | growth inhibition [5, 7] | growth inhibition [5, 8] | growth inhibition ([5]; at 50.0 µM) | growth inhibition [6, 7] [%] | growth inhibition [6, 8] | growth inhibition ([6]; at 50.0 µM)
CCN(CC)CCSCCCNc1cc(OC)cc2cccnc12 | -1 | 24% | 67.5% | 6 | 29% | 59.6% | 13% | 54% | 71% (active) | 8 | 32% | 78% (active) | 10% | 54% | 54% | 7 | 28% | 65.3%
Cc1c(N=Nc2ccc(Br)cc2)c(-c2ccccc2)nn1C(=S)S | -1 | 20% | 88.7% (active) | 2 | 26% | 88% (active) | 3% | 45% | 90.5% (active) | 4 | 34% | 51.5% | 3% | 74% (active) | 86.6% (active) | 1 | 31% | 92.7% (active)
CCCCCCCC[N+](C)(C)Cc1ccc(C[N+](C)(C)CCCCCCCC)cc1 | 1 | 24% | 8.75% | 15 | 26% | 7.5% | 3% | 34% | 1.05% | 0 | 18% | 24.9% | 2% | 16% | 8.35% | 0 | 33% | 86% (active)
O=S(=O)(Nc1cccc(C2=NCCN2)c1)c1ccc2c(S(=O)(=O)Nc3cccc(C4=NCCN4)c3)cccc2c1 | -3 | 9% | 82.5% (active) | 6 | 2% | 9.45% | -5% | 2% | 88.3% (active) | -1 | 6% | 13.6% | -7% | -12% | 4.8% | -2 | 3% | 78.2% (active)
Cc1cccc2c1Oc1cc(Cl)ccc1C2NC(=O)CCN1CCN(CCO)CC1 (configuration not stated) | 0 | 29% | 38% | -11 | -13% | -0.05% | -3% | 6% | 38.1% | 11 | 26% | 25.6% | -8% | 11% | 39.4% | 3 | 29% | 70.3% (active)
CSc1cccc(N2C(=O)C=CC2=O)c1 | 42 | 52% | 91.5% (active) | 49 | 48% | 93.4% (active) | 100% (active) | 100% (active) | 94% (active) | 69 | 100% (active) | 91.5% (active) | 100% (active) | 100% (active) | 92.7% (active) | 34 | 45% | 92.5% (active)
C=C1C(=O)OC2C1CCC(=C)C1CC(O)C(=C)C12 (configuration not stated) | 3 | 44% | 92.2% (active) | 11 | 64% | 94.2% (active) | 0% | 70% (active) | 93.6% (active) | 10 | 39% | 92.4% (active) | 2% | 65% | 92.5% (active) | 8 | 70% (active) | 31.4%
Oc1cc(C(c2ccccc2)c2ccccc2)c2ccccc2c1O | 17 | 1% | 97.6% (active) | 26 | 8% | 98.5% (active) | 20% | 1% | 98.5% (active) | 13 | 0% | 97.7% (active) | 10% | 2% | 98.2% (active) | 34 | 1% | 97.8% (active)
Oc1c(C(Nc2ccccn2)c2ccccc2)ccc2cccnc12 (configuration not stated) | 8 | 97% (active) | 94.6% (active) | 19 | 97% (active) | 94.3% (active) | -4% | 96% (active) | 95.5% (active) | -11 | 94% (active) | 93% (active) | -9% | 97% (active) | 94.4% (active) | 7 | 96% (active) | 94.5% (active)
